PubChem BioAssay (EPA / NIEHS)
Values joined by “and” are separate entries in the source; they are usually repeats but may differ in a detail not shown here. Equal entries are not always repeated. Results filed as inconclusive are left out. A structure can be active in one record and inactive in another. Active and inactive are the calls of the source. How the source made its calls, unless noted: active means hit-call score of the fitted dose curve at least 0.9, where 1 is the maximum; inactive means score below 0.9.

Experiments:
[1] = molecular target: human RAR-related Orphan Receptor beta (RORb), RORB (gene 6096) (UniProt Q92753); assay: ATG_RORb_TRANS: Attagene TRANS-FACTORIAL HepG2 Assay for human RAR-related Orphan Receptor beta (RORb) (AID 2283010; active means hit-call score of the fitted dose curve at least 0.9, where 1 is the maximum)
human RAR-related Orphan Receptor beta (RORb), RORB (gene 6096), sequence (Q92753 whole entry, looked up, the tested form may be a part): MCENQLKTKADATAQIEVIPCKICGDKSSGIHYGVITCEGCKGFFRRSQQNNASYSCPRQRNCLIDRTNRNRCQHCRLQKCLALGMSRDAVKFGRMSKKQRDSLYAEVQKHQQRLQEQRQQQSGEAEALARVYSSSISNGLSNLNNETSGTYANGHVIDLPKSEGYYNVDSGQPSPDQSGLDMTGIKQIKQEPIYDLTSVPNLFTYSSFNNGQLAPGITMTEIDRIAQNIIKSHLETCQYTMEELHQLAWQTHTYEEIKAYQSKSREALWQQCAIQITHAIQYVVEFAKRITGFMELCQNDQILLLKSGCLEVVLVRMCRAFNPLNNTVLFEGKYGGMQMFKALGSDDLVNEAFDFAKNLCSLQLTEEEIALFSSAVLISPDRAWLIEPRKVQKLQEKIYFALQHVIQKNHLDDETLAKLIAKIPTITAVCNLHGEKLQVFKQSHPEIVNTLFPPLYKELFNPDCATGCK
Outline: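 HepG2, transient MRTU transfection (GAL4-UAS reporters, exogenous NR-Gal4 chimeras); 24 h compound exposure; total RNA → RT-PCR → 6-FAM primer extension → HpaI digest → CE fluorescence. Positive direction vs DMSO baseline.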

[2] = molecular target: human RAR-related Orphan Receptor gamma (RORg), RORC (gene 6097) (UniProt P51449); assay: ATG_RORg_TRANS: Attagene TRANS-FACTORIAL HepG2 Assay for human RAR-related Orphan Receptor gamma (RORg) (AID 2283011; active means hit-call score of the fitted dose curve at least 0.9, where 1 is the maximum)
human RAR-related Orphan Receptor gamma (RORg), RORC (gene 6097), sequence (P51449 whole entry, looked up, the tested form may be a part): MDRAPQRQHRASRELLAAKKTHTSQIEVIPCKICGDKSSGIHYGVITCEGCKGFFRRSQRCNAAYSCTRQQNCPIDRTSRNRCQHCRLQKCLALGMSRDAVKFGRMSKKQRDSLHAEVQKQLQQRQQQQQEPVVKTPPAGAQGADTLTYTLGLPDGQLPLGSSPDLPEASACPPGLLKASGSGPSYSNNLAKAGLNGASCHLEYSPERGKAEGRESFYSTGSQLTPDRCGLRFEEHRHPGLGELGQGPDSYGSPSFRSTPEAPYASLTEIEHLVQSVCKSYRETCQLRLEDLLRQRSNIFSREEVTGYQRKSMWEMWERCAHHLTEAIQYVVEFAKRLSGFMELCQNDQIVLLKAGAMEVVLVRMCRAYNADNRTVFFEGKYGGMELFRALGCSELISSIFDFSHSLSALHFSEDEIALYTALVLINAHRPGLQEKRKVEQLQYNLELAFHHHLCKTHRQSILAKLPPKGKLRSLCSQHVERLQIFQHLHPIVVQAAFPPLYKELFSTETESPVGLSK
Outline: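 Reporter transcripts from a transfected RORg-GAL4 chimera in HepG2 cells were quantified 24 h after dosing by RT-PCR, 6-FAM labelling, HpaI digestion and capillary electrophoresis; increases over DMSO baseline were fitted.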

[3] = molecular target: Retinoic acid receptor RXR-alpha (Homo sapiens) (UniProt P19793); assay: ATG_RXRa_TRANS: Attagene TRANS-FACTORIAL HepG2 Assay for human Retinoid X Receptor alpha (RXRa) (AID 2283012; active means hit-call score of the fitted dose curve at least 0.9, where 1 is the maximum)
Retinoic acid receptor RXR-alpha (Homo sapiens), sequence (P19793 whole entry, looked up, the tested form may be a part): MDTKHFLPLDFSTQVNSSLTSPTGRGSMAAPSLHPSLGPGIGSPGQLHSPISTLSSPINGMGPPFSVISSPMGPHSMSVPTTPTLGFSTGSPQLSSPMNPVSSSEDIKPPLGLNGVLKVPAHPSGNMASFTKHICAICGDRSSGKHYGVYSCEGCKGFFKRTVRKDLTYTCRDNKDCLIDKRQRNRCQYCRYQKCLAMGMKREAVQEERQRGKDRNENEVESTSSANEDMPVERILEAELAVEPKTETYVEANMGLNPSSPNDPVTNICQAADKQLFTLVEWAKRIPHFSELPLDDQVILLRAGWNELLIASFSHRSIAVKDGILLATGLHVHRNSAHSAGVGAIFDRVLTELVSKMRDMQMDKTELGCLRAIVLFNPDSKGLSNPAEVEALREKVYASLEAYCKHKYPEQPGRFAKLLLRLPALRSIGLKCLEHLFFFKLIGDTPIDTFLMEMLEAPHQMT
Outline: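 Read-out: fluorescent reporter-transcript fragments quantified by capillary electrophoresis after RT-PCR. Transiently transfected HepG2 cells carrying GAL4-UAS reporters and NR-GAL4 chimeras were exposed to chemical for 24 h; activity scored as increase over DMSO.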

[4] = molecular target: human Retinoid X Receptor beta (RXRb), RXRB (gene 6257) (UniProt P28702); assay: ATG_RXRb_TRANS: Attagene TRANS-FACTORIAL HepG2 Assay for human Retinoid X Receptor beta (RXRb) (AID 2283013; active means hit-call score of the fitted dose curve at least 0.9, where 1 is the maximum)
human Retinoid X Receptor beta (RXRb), RXRB (gene 6257), sequence (P28702 whole entry, looked up, the tested form may be a part): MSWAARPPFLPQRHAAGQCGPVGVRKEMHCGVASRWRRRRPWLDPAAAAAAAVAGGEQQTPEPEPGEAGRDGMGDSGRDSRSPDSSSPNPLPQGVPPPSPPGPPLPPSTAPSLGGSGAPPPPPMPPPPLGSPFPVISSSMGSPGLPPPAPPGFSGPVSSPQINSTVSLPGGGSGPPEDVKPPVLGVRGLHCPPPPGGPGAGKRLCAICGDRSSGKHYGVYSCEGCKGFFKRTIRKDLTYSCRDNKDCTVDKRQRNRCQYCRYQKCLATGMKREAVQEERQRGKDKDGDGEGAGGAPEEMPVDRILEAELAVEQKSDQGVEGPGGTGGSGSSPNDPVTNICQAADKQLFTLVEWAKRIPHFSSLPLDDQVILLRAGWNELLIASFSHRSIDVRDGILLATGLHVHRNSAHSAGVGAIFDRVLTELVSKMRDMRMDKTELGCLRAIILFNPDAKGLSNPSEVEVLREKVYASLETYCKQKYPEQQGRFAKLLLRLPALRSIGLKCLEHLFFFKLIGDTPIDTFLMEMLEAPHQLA
Outline: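 Read-out: reporter mRNA induction via RT-PCR plus capillary electrophoresis fluorescence, analysed as signal increase relative to DMSO. Cells were human HepG2, transiently transfected with GAL4-UAS reporter constructs and chimeric receptor-Gal4 fusions, dosed for 24 h.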

[5] = read-out: Interleukin-1 alpha (IL1a), IL1A (gene 3552); assay: BSK_BE3C_IL1a: BioMAP Diversity Plus: BE3C Assay for Interleukin-1 alpha (IL1a) Biomarker Activity (AID 2283016); details: primary human bronchial epithelial cells; actives raise or lower the signal
Outline: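 ELISA read-out of IL-1a from human lung bronchial epithelial primary cells, 24 h post-dose. Gain or loss of signal fitted relative to DMSO negative control.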

[6] = read-out: Monocyte Chemoattractant Protein-1 (MCP1), CCL2 (gene 6347); assay: BSK_3C_MCP1: BioMAP Diversity Plus: 3C Assay for Monocyte Chemoattractant Protein-1 (MCP1) Biomarker Activity (AID 2283017); details: primary human endothelial cells (HUVEC); actives raise or lower the signal
Outline: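 MCP-1 was measured by ELISA 24 h after dosing in primary HUVEC 3C cultures and fitted in both directions relative to DMSO; cytotoxicity was checked by SRB total-protein staining in parallel wells.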

[7] = read-out: Monocyte Chemoattractant Protein-1 (MCP1), CCL2 (gene 6347); assay: BSK_4H_MCP1: BioMAP Diversity Plus: 4H Assay for Monocyte Chemoattractant Protein-1 (MCP1) Biomarker Activity (AID 2283018); details: primary human endothelial cells (HUVEC); actives raise or lower the signal
Outline: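 HUVEC primary cells, 24 h post-dose, MCP-1 by ELISA. Gain or loss of signal fitted bidirectionally vs DMSO baseline. Cytotoxicity: SRB stain (0.1% after 10% TCA fixation), read 560 nm, parallel cultures.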

[8] = read-out: Human Leukocyte Antigen - DR isotype (HLADR), HLA-DRA (gene 3122); assay: BSK_3C_HLADR: BioMAP Diversity Plus: 3C Assay for Human Leukocyte Antigen - DR isotype (HLADR) Biomarker Activity (AID 2283019); details: primary human endothelial cells (HUVEC); actives raise or lower the signal
Outline: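 Bidirectional fitting against DMSO was applied to the HLA-DR ELISA signal from human umbilical vein endothelial cells, 24 h post-dose. Cytotoxicity came from parallel SRB total-protein staining; 3C proliferation was counted by SRB at 48 h.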

[9] = molecular target: human Thyroid Receptor alpha (THRa1), THRA (gene 7067) (UniProt P10827); assay: ATG_THRa1_TRANS: Attagene TRANS-FACTORIAL HepG2 Assay for human Thyroid Receptor alpha (THRa1) (AID 2283014; active means hit-call score of the fitted dose curve at least 0.9, where 1 is the maximum)
human Thyroid Receptor alpha (THRa1), THRA (gene 7067), sequence (P10827 whole entry, looked up, the tested form may be a part): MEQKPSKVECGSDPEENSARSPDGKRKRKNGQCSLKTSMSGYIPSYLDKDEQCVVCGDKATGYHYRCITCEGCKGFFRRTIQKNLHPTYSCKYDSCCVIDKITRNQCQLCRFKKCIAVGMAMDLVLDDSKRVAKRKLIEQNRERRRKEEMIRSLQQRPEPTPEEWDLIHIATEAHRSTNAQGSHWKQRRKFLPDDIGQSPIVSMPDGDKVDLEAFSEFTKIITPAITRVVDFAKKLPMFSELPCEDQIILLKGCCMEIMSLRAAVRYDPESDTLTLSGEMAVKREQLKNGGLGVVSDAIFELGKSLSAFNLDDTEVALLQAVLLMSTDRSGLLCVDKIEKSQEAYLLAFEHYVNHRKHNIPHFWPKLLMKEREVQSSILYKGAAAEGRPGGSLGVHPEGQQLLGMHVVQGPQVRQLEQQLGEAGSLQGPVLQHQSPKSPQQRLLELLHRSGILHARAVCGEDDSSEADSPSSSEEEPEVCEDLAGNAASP
Outline: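 Transcripts from GAL4-UAS-driven reporters, measured after 24 h compound exposure by RT-PCR plus capillary electrophoresis of 6-FAM-labeled fragments, were fitted for gain of signal relative to DMSO. Cells: transiently transfected HepG2 expressing NR-Gal4 chimeras.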

[10] = read-out: E-selectin (Homo sapiens) (UniProt P16581); assay: BSK_3C_Eselectin: BioMAP Diversity Plus: 3C Assay for Eselectin Biomarker Activity (AID 2283015); details: primary human endothelial cells (HUVEC); actives raise or lower the signal;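 further: cell surface E-selectin protein quantified by ELISA 24 h after dosing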
Outline: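 E-selectin ELISA readout, fitted bidirectionally relative to DMSO, taken 24 h post-dosing in HUVEC cultures of the 3C system. Overt cytotoxicity tracked with sulforhodamine B staining of parallel wells.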

Measured: AC50

E-selectin (Homo sapiens), sequence (P16581 whole entry, looked up): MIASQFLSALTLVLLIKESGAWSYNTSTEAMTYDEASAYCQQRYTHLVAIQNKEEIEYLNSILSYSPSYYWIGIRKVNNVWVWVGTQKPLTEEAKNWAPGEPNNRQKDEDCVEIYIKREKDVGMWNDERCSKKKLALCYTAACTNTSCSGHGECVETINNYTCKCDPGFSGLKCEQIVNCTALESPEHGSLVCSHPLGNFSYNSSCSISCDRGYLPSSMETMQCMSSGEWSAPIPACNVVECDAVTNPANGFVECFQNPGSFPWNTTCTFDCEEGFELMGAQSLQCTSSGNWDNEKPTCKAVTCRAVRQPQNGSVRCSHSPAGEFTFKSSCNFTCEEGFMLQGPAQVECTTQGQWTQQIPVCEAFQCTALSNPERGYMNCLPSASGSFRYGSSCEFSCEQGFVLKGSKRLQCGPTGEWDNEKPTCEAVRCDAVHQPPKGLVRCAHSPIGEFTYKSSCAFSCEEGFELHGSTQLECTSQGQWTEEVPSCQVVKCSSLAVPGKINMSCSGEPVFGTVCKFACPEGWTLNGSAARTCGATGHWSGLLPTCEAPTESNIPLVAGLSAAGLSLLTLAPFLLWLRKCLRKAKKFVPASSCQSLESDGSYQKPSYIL

Cc1ccc(C(=O)Cl)cc1
inactive: [1] | [2] | [3]

Nc1cc2c3c(c1)C(c1ccccc1)=N[C@@H](NC(=O)c1cccnc1)C(=O)N3CC2
not listed: [9] | [10]
inactive: all other assays above

O=C(O)CF
inactive: [1] | [2] | [3] | [4]

Nc1ccc2ccccc2c1
not listed: [4] | [10]
inactive: all other assays above

Cc1ccc(N)cc1N
not listed: [9] | [10]
inactive: all other assays above

O=C(O)C(F)(F)C(F)(F)C(=O)O
not listed: [4] | [10]
inactive: all other assays above

N#C/C=C/c1ccccc1
inactive: [1] | [2] | [4] | [9]

O=S(=O)(F)C(F)(F)C(F)(F)C(F)(F)C(F)(F)C(F)(F)C(F)(F)C(F)(F)C(F)(F)F
not listed: [2] | [4]
inactive: all other assays above

NNC(N)=S
inactive: [1] | [2] | [3] | [4]

OCC(F)(F)OC(F)(F)C(F)(F)OC(F)(F)C(F)(F)OC(F)(F)F
active: [4] 32.2 µM | [6] 45.4 µM and 14.5 µM | [7] 45.4 µM | [8] 31.5 µM and 49.7 µM
inactive: [1] | [2] | [3] | [4] | [9] | [5] | [7]

CC(Cl)CN(C)C (stereo not drawn)
active: [8] 7.97 µM
inactive: [1] | [3] | [5] | [6] | [7]

NC(=O)C(F)(F)C(F)(F)F
not listed: [1] | [4]
inactive: all other assays above

CC1=C(C(=O)Nc2ccccc2)S(=O)(=O)CCO1
inactive: [3]

CCCCc1ccc(O)cc1
active: [4] 64.2 µM
inactive: [3]
